# AmpC no deterg – AmpC beta-lactamase inhibition without detergent | P00811 | AmpC nitrocefin hydrolysis, absorbance 480 nm, 0.0001% Triton | actives 0.52% (n = 330,000) | Potency, µM (doses to about 57.1 µM), without a hit: at the top dose activity change, negative = inhibition, actives largely listed as inhibitors;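 further: plate controls were no compound for no effect and no enzyme for full effect; nearly all actives have a fitted effect of over 20% in size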
# Target sequence (P00811 whole entry, looked up): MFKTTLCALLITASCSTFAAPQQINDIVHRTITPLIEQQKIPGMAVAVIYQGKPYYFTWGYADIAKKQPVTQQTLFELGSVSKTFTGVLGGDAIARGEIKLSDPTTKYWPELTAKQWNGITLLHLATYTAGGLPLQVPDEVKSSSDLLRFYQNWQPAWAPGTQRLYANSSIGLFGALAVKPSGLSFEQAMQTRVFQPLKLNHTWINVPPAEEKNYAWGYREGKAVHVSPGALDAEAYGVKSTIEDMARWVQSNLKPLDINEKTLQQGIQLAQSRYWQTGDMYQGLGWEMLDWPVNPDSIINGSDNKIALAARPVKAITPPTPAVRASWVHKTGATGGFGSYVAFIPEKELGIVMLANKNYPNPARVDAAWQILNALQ
#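 AmpC (5.3 nM in the dispensed reagent) in 20 mM phosphate pH 7.0 with 0.01% (detergent screen) or 0.0001% Triton X-100 was preincubated with compounds for 15 min at room temperature. Nitrocefin was then added from an 800 uM solution, and hydrolysis was followed at 480 nm.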
# RE007 growth inh – less growth of the S. pombe RE007 Vpr strain | S. pombe RE007 Vpr strain, BacTiter-Glo ATP luminescence, 24 h | Potency, µM (series often up to 92.2 µM), for inactives: at the highest dose activity change, negative = less growth, hits mostly inhibitors | actives 0.21% (n = 360,000); active means well fitted falling curve with a large enough effect; inconclusive means small, poorly fitted or top-dose-only effect; inactive means no such curve, though single readings can be large or run the other way; further: nearly all actives have a fitted effect of over 50% in size
#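 Fission yeast strain RE007, carrying one chromosomally integrated HIV-1 vpr copy, was seeded at OD 0.01 in PMG+AL medium with 23 nL pinned compound. After 24 h at 30 °C and 99% humidity, viability was read by BacTiter-Glo luminescence.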
# Giardia FBPA inh – inhibitors of Giardia lamblia fructose-1,6-bisphosphate aldolase; purified Giardia FBPA; Potency, µM (highest dose often 59.6 µM), for inactives: at the top dose activity, negative = inhibition, most hits filed as inhibitors; actives 0.71% (n = 290,000); further: nearly all actives have a fitted effect of over 55% in size
# Target sequence (A8B2U2 whole entry, looked up): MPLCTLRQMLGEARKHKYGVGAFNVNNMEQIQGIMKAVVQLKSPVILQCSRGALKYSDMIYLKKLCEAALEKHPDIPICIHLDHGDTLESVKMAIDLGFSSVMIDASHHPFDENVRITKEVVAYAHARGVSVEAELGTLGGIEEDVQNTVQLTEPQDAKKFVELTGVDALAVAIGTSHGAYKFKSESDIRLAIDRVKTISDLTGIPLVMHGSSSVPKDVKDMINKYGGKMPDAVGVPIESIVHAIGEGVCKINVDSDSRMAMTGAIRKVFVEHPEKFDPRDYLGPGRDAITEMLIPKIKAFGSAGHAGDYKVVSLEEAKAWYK
#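 40 nM FBPA preincubated 10 min at RT with compound (up to 57.5 uM final), then substrate plus GAPDH/TPI/NAD/arsenate coupling and diaphorase/resazurin added. Fluorescence read after 20 min at RT, 525/598 nm.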
# Tb PYK inh – blocks Trypanosoma brucei pyruvate kinase. AID 624173. TbPYK enzyme, Kinase-Glo Plus ATP luminescence, 45 min. Q57TT1. Potency, µM (top dose mostly 76.8 µM), without a hit: at the highest dose activity, negative = inhibition, usual class: inhibitors. actives 0.12% (n = 410,000); further: nearly all actives have a fitted effect of over 50% in size
#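 Quantitative HTS: titrated library compounds versus trypanosomal pyruvate kinase in TEA buffer (pH 7.2) containing KCl, MgCl2, BSA and Tween-20. Reactions were initiated with ADP, 130 uM final. Kinase-Glo Plus luminescence was read after 45 min at RT.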
# LmPK inh – LmPK (Leishmania mexicana) enzyme inhibition | Q27686 | purified LmPK, Kinase-Glo ATP luminescence, 1 h | Potency, µM (highest dose often 57.5 µM), without a hit: at the top dose activity change, negative = inhibition, usual class: inhibitors | actives 0.37% (n = 290,000) | AID 1721
#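 Screened at intermediate enzyme activity to detect both inhibitors and activators: LmPK at 0.1 nM, with a 0.5 nM enzyme column as activation reference. PEP 0.5 mM, ADP 0.1 mM; ATP detected by luminescence after 1 h.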
# AmpC detergent – blocks E. coli AmpC beta-lactamase in detergent assay | AID 485294 | actives 0.041% (n = 370,000) | AmpC hydrolysis of nitrocefin, absorbance 480 nm, 0.01% Triton | P00811 | Potency, µM (series often up to 114 µM), without a hit: at the top dose activity change, negative = inhibition, actives largely listed as inhibitors;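 further: 0% = no-compound wells and -100% = no-enzyme wells; nearly all actives have a fitted effect of over 25% in size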
#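 20 mM phosphate pH 7.0 + 0.01% (detergent screen) or 0.0001% Triton X-100; 5.3 nM AmpC reagent; cpd preinc 15 min RT; nitrocefin (800 uM stock) to start; A480 q20 s × 4 min; Activity was normalised to no-enzyme and no-compound control wells.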
# * hit, by the source's call; ? = inconclusive; nt = not tested or not shown; ! = not active in a repeat; [ ] = dose if it differs, or a comment. In the library only some 1.4% were active in any assay of this set; here they are far more common. Unless noted, the call rests on the fitted dose curve; in most records, active means well fitted curve in the direction sought with a large enough effect; inconclusive means small, poorly fitted or top-dose-only effect, or another doubt; inactive means no such curve, though single readings can be large; an effect the other way counts as inactive or inconclusive. Unless noted, on the % scale 0 is the no-effect control and ±100 the full control effect; potency means the concentration at half of the fitted maximal effect.
SMILES,AmpC no deterg,RE007 growth inh,Giardia FBPA inh,Tb PYK inh,LmPK inh,AmpC detergent
O=S(=O)(NCCc1csc2nc(-c3ccc(F)cc3)nn12)c1ccc(Oc2ccccc2)cc1,nt,nt,nt,-1%,nt,1%
Cc1ccc(S(=O)(=O)N(Cc2n[nH]c(=S)n2-c2ccccc2)c2cccc(Cl)c2)cc1,-2%,3%,18%,?,-20%,-4%
O=c1cc(CO)oc(C(Nc2ccccn2)c2cccc(F)c2)c1O (stereo not drawn),40µM*,1%,?,-5%,-4%,?
CS(=O)(=O)Nc1ccc(-c2n[nH]c(=S)n2-c2ccccc2)cc1,-15%,0%,11%,0%,10µM*,2%
CC1(C)Cc2ccccc2C2=NNC(=O)C2=N1,-13%,10%,4.5µM*,-1%,-2%,-2%
CN(C)c1ccc(C(CNS(=O)(=O)c2ccc(Br)cc2)N2CCOCC2)cc1 (stereo not drawn),nt,nt,nt,-1%,nt,-1%
COc1ccc(C)cc1NC(=O)C(CCSC)NS(=O)(=O)c1ccc2c(c1)oc(=O)n2C (stereo not drawn),nt,nt,nt,9%[15.4 µM],nt,5%
CCOc1ccccc1-c1noc(CSc2nnc(-c3ccncc3)n2-c2ccc(F)cc2)n1,nt,nt,nt,4%,nt,7%
CCc1nc2nc(C)cc(Nc3ccc(Br)cc3F)n2n1,nt,nt,nt,0%,nt,16%
CCOc1cc(CNc2ccc(N(C)C)cc2)cc(Br)c1OCC(=O)NC(C)(C)C,?,?,5µM*,-12%,1%,3%
COC(=O)c1ccc(CNC(=O)CSc2nc3ccccc3[nH]2)cc1,-27%,-10%,-3%,3%,0%,-10%
CCOC(=O)CSc1ccc2nnc(-c3ccncc3)n2n1,-7%,0%,3%,-1%,-5%,-11%
O=C(CC1N=C2c3ccccc3N=C(SCc3ccccc3F)N2C1=O)NCc1ccc2c(c1)OCO2 (stereo not drawn),nt,nt,nt,3%,nt,5%
CCc1ccc(OCCCCCn2ccnc2)cc1,-1%,-19%,?,9%,1%,?
O=C1CCC/C(=N\NC(=O)c2ccc(NS(=O)(=O)c3ccc(Br)cc3)cc2)C1,28µM*,32%,-13%,-1%,3%,-7%
COc1cccc(Cn2c(C)c(CNCc3ccccc3Cl)c(C(=O)O)c2C)c1,nt,nt,nt,6%,nt,11%
CCS(=O)(=O)n1nc(-c2ccco2)nc1SC,nt,-23%,28µM*,?,8%,-13%
Cn1c(N=Nc2ccc(N3CCOCC3)cc2)[n+](C)c2ccccc21,-1%,18µM*,-22%,?,11µM*,3%
COc1ccccc1N1CCN(c2nc(-c3ccc(C)cc3)nc3ccccc23)CC1,nt,nt,nt,3%,nt,7%
Cc1ccc(C)c(N2CCN(C(=O)C3CCN(c4nc(-c5ccc(C(C)C)cc5)no4)CC3)CC2)c1,nt,nt,nt,-2%,nt,-3%
Cn1cccc1Cc1nnc(SCC(=O)N2CCCCCC2)n1-c1ccc(F)cc1,89%,-9%,0%,-3%,12%,-2%
COc1ccc(NC(=O)Cn2c(=O)oc3cc(S(=O)(=O)NC4CCCC4)ccc32)cc1OC,nt,nt,nt,-4%[15.4 µM],nt,3%
N#CCC(=O)Nc1ccc(C(=O)OCC(=O)Nc2cccc3ccccc23)cc1,nt,0%,nt,-9%,nt,nt
O=C(O)c1cc(-c2ccco2)nc2ccc(Br)cc12,-31%,-30%,-27%,18µM*!,3%,2%
Cc1cccc(C)c1OCC(O)Cn1c2ccccc2c2ccccc21 (stereo not drawn),-8%,35µM*,-17%,0%,3%,-13%
SMILES,AmpC no deterg,RE007 growth inh,Giardia FBPA inh,Tb PYK inh,LmPK inh,AmpC detergent
CC1CCc2nn(CC(=O)N3CCCCCC3)cc2C1 (stereo not drawn),0.56µM*,8%,-1%,-3%,5%,-3%
CC(C)C(Cl)=NOC(=O)Nc1ccc(F)cc1,nt,10µM*,nt,-9%,nt,nt
Cc1nc2nncn2c(NCc2ccc(Cl)cc2)c1C,nt,nt,nt,0%,nt,16%
COc1ccc(CNC(=O)c2cccn2-c2nnc(N3CCCC3)s2)c(OC)c1,nt,nt,nt,2%[15.4 µM],nt,2%
Cc1ccc(S(=O)(=O)N2CCc3cc(C(=O)Nc4c(F)cccc4F)ccc32)cc1,nt,nt,nt,-2%,nt,22%
COc1cc(C2CC(=O)N3CN(c4ccccc4C)CSC3=C2C#N)cc(OC)c1OC (stereo not drawn),29%,nt,4.5µM*,nt,-3%,-6%
CCOC(=O)C1=C(C)NC(=O)CC1c1cc2c(cc1[N+](=O)[O-])OCO2 (stereo not drawn),-14%,-4%,13µM*,-5%,3%[11.5 µM],5%
Cc1cc(C)nc(NC(=O)c2cnc3sccn3c2=O)n1,40µM*,11%,2%,-8%,-1%,?
COCCCN1C(=O)c2[nH]nc(-c3ccccc3O)c2C1c1ccc(OC)cc1 (stereo not drawn),nt,nt,nt,5%,nt,-4%
COC(=O)C/C=C/[C@@H](C)[C@@H](/C=N/OC[C@@H](C)[C@H](OCc1ccccc1)C(C)C)NS(=O)(=O)c1ccc(C)cc1,28µM*,nt,-12%,nt,3%,?
CCOc1ccccc1CNc1ccc(O)cc1,-58%,-11%,11µM*,5%,-3%,-4%
Cc1ccc(SCc2nc(-c3ccc(C(=O)Nc4cc(C)ccc4C)cc3)oc2C)cc1,nt,nt,nt,-7%,nt,1%
O=C(c1ccccc1Cl)N(C(=O)c1ccccc1Cl)c1nccc(-c2cccs2)n1,-21%,0%,7.9µM*,4%,0%,3%
CCCC(=O)Nc1cccc(Oc2ccc3c(c2)C(=O)NC3=O)c1,-13%,22%,-9%,0%,7%,-18%
CCOC(=O)N1CCC(NC(=O)c2cc(C(=O)NC3CCCC3)ccc2CO)CC1,0.71µM*,-2%,4%,3%,3%,?
COC(=O)COc1ccc(S(=O)(=O)NCCC2=CCCCC2)cc1,0.14µM*,-19%,-1%,4%,5%,3%
CC(=O)Oc1cc(-c2coc3cc(OC(C)=O)c(OC(C)=O)c(OC(C)=O)c3c2=O)cc(OC(C)=O)c1OC(C)=O,nt,nt,5.6µM*,nt,nt,nt
O=C(CSc1nc2c(c(=O)[nH]1)CCCC2)Nc1ccccc1C(F)(F)F,nt,nt,nt,0%,nt,1%
Cc1nc(NC(=O)c2ccc(Br)o2)sc1C,-18%,-29%,-8%,-7%,16µM*,1%
COC(=O)c1c(-c2cccs2)csc1NC(=O)COc1ccc(C(C)C)cc1,nt,nt,nt,-4%,nt,-1%
NS(=O)(=O)c1ccc(CCNc2ncnc3c2c(-c2ccccc2)cn3-c2ccc(F)cc2)cc1,4.5µM*,2%,-4%,-9%,2%,1%
CN(C)/C=C/C(=O)c1ccc(OCCN(C)c2ccccn2)cc1,-3%,nt,-3%,2%,4%,-7%
Cc1ccc(-c2cn3c(n2)sc2cc(C(=O)NC4CCCCC4)ccc23)cc1,nt,nt,nt,-6%,nt,10%
FC(F)(F)c1cccc(N2CCN(C(=S)NC3CCCCC3)CC2)c1,-40%,?,5%,-8%,0%,-11%

# Screens from PubChem.
